{"source": "paper PMC7862700", "about": "“An all-to-all approach to the identification of sequence-specific readers for epigenetic DNA modifications on cytosine”", "test_in_all_cases": "DAPPL (digital affinity profiling via proximity ligation, sequencing); 10 mM Tris-HCl pH 7.5, 50 mM NaCl, 1 mM DTT, 4% glycerol, room temperature, 30 min; GST-TFs on glutathione beads, 16-mer random dsDNA library, 0.1% formaldehyde crosslink after washing; high values mean tight binding", "conditions_in_all_cases": "protein: recombinant; tags: N-terminal GST; dsDNA, one strand shown", "key": {"ETV2": {"biological_target": "T1, ETV2 (Homo sapiens, UniProt O00321 1-342)", "T1 sequence": "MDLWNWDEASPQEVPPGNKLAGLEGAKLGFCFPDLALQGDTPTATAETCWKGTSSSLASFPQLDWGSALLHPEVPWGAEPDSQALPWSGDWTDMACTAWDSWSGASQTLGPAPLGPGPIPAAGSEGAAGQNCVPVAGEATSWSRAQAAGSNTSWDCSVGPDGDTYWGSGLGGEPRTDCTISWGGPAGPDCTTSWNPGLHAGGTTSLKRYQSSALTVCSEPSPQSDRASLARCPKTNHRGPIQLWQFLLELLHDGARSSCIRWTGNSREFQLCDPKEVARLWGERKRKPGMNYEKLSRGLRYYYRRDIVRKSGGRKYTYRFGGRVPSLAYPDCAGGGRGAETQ", "in_short": "(§1)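 Human transcription factors fused to GST were expressed in yeast, captured on glutathione beads, given DNA barcodes and pooled with a GST-only negative control. Pools were incubated with 200 nmole of a 16-mer random double-stranded DNA library in Tris/NaCl/DTT/glycerol buffer at room temperature for 30 min. They were then washed, crosslinked with 0.1% formaldehyde, proximity-ligated (BsaI/T4 ligase, 1 h, 37 °C), PCR-amplified and sequenced on an Illumina NextSeq500. Binding signal is each 6-mer's read frequency for a factor divided by its frequency for the GST control.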"}, "ELF3": {"biological_target": "T2, ELF3 (Homo sapiens, UniProt P78545 1-371)", "T2 sequence": "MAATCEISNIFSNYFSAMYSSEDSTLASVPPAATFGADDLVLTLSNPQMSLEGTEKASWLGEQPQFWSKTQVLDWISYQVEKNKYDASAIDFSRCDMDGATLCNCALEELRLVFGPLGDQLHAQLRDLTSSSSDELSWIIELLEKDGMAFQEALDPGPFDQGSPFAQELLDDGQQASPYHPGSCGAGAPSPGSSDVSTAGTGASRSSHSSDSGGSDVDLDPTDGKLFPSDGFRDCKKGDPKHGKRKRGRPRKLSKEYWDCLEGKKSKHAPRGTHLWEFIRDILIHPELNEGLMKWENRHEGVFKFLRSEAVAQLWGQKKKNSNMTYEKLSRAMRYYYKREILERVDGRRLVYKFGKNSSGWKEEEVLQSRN", "in_short": "as §1"}, "ETV1": {"biological_target": "ETV1 (Homo sapiens, UniProt P50549 1-477)", "sequence (P50549 whole entry)": "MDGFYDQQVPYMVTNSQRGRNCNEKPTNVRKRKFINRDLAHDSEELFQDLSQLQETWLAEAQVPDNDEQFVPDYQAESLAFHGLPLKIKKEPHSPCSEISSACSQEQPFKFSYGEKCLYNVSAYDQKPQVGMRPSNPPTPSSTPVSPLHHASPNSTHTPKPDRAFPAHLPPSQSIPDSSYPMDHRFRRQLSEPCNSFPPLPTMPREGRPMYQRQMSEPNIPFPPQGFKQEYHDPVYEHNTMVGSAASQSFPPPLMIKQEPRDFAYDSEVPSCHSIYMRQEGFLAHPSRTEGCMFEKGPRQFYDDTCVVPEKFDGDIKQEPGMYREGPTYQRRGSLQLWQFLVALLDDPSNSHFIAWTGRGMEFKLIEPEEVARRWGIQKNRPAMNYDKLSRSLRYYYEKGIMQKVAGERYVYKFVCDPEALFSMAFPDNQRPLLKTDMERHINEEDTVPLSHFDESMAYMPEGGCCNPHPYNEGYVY", "in_short": "as §1"}, "ERF": {"biological_target": "T3, ERF (Homo sapiens, UniProt P50548 1-548)", "T3 sequence": "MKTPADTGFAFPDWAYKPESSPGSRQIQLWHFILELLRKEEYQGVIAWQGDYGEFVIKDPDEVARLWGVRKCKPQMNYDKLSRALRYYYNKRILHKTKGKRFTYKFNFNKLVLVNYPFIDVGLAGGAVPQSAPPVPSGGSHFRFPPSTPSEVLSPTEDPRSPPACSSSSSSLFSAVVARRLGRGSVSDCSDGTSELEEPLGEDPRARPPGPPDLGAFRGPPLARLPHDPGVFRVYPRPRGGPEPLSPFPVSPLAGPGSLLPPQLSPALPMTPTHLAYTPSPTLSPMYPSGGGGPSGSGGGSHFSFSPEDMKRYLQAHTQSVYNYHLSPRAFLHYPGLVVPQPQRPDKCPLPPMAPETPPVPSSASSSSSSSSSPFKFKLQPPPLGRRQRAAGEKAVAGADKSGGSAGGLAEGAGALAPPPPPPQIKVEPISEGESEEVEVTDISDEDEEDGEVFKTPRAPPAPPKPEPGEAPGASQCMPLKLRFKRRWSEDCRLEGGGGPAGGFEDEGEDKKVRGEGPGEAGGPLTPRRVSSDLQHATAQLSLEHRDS", "in_short": "as §1"}, "ETV3L": {"biological_target": "T4, ETV3L (Homo sapiens, UniProt Q6ZN32 1-361)", "T4 sequence": "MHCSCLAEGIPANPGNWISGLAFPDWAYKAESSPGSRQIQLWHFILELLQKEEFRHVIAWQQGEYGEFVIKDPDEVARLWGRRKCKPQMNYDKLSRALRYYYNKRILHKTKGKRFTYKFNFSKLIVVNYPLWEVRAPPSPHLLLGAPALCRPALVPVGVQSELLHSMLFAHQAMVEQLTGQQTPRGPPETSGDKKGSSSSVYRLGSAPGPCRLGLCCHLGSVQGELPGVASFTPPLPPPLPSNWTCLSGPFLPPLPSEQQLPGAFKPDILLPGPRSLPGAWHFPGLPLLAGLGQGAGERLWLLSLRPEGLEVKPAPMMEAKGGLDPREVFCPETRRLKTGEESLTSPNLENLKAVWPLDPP", "in_short": "as §1"}, "ETS2": {"biological_target": "T5, ETS2 (Homo sapiens, UniProt P15036 1-469)", "T5 sequence": "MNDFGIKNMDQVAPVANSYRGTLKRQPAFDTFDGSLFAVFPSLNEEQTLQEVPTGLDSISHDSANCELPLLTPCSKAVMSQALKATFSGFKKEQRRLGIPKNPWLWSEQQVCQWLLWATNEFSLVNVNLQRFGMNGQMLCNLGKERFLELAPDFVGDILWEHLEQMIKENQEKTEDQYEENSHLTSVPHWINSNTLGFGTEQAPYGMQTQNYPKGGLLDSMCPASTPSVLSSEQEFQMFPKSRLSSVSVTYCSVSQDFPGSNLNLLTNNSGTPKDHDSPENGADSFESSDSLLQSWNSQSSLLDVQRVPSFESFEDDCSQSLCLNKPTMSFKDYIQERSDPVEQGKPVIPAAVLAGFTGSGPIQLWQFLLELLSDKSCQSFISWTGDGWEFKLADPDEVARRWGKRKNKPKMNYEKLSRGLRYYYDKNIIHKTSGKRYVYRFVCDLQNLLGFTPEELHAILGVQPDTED", "in_short": "as §1"}, "SPDEF": {"biological_target": "T6, SPDEF (Homo sapiens, UniProt O95238 1-335)", "T6 sequence": "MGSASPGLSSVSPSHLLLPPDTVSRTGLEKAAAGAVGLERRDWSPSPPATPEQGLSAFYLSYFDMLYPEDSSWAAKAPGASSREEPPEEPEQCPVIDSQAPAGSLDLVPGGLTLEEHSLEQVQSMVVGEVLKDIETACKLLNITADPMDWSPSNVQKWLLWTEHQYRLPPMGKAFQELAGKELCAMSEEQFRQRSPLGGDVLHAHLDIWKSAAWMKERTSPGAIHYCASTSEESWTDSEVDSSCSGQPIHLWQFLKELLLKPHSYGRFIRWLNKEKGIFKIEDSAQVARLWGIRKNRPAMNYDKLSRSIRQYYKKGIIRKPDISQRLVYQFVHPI", "in_short": "as §1"}, "ETV7": {"biological_target": "T7, ETV7 (Homo sapiens, UniProt Q9Y603 1-341)", "T7 sequence": "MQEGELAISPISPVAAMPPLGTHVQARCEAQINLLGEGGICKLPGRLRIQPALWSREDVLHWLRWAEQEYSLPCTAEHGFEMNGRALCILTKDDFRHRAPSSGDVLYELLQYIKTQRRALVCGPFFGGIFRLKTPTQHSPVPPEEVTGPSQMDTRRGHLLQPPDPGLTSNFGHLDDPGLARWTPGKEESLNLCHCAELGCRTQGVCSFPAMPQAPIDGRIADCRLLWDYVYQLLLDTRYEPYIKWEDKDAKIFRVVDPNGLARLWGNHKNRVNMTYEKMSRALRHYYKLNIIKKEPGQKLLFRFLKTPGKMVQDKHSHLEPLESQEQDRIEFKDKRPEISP", "in_short": "as §1"}, "ETV3": {"biological_target": "T8, ETV3 (Homo sapiens, UniProt P41162-2 1-143)", "T8 sequence": "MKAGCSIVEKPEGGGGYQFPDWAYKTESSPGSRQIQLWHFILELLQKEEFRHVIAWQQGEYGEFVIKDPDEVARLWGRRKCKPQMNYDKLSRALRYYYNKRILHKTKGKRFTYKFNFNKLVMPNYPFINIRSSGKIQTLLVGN", "in_short": "as §1"}, "ETV6": {"biological_target": "ETV6 (Homo sapiens, UniProt P41212 1-452)", "sequence (P41212 whole entry)": "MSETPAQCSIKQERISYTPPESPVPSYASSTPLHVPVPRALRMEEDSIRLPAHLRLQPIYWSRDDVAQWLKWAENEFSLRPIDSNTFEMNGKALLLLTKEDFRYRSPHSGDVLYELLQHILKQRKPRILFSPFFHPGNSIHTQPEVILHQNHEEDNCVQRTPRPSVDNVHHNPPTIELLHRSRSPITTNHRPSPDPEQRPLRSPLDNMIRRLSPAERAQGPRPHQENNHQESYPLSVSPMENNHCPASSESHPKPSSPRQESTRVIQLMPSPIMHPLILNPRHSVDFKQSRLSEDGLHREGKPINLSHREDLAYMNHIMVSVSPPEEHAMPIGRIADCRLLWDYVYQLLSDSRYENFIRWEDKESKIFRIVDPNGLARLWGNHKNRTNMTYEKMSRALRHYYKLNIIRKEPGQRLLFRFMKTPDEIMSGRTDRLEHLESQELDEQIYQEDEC", "in_short": "as §1"}}}
{"sequence": "GGTAAA", "values": [{"measurement": "binding signal", "setting": "ETV2", "result": "1.03 fold enrichment (6-mer frequency, TF over GST control)"}, {"measurement": "binding signal", "setting": "ELF3", "result": "1.13 fold enrichment (6-mer frequency, TF over GST control)"}, {"measurement": "binding signal", "setting": "ETV1", "result": "1.08 fold enrichment (6-mer frequency, TF over GST control)"}, {"measurement": "binding signal", "setting": "ERF", "result": "1.01 fold enrichment (6-mer frequency, TF over GST control)"}, {"measurement": "binding signal", "setting": "ETV3L", "result": "1 fold enrichment (6-mer frequency, TF over GST control)"}, {"measurement": "binding signal", "setting": "ETS2", "result": "1.1 fold enrichment (6-mer frequency, TF over GST control)"}, {"measurement": "binding signal", "setting": "SPDEF", "result": "1.02 fold enrichment (6-mer frequency, TF over GST control)"}, {"measurement": "binding signal", "setting": "ETV7", "result": "1.12 fold enrichment (6-mer frequency, TF over GST control)"}, {"measurement": "binding signal", "setting": "ETV3", "result": "1.06 fold enrichment (6-mer frequency, TF over GST control)"}, {"measurement": "binding signal", "setting": "ETV6", "result": "1.07 fold enrichment (6-mer frequency, TF over GST control)"}]}
